KCNQ2 enhance: potentiators of rat KCNQ2 potassium channel; O88943; CHO-K1 KCNQ2, FluxOR thallium flux fluorescence; active compounds read high; 310,000 tested, 0.54% active; AID 2239; B-score at 10 µM;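 active means fluorescence ratio B-score at least 3 SD of library B-scores, with initial fluorescence B-score within 3 of them, cut at about 5.3 in these data; same plate scores as AID 2156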;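 further: B-score of peak minus minimum over baseline fluorescence ratio after K+ and Tl+ stimulus; positive B-score means potentiation of KCNQ2 with more thallium influx and brighter signal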
Target sequence (O88943 whole entry, looked up): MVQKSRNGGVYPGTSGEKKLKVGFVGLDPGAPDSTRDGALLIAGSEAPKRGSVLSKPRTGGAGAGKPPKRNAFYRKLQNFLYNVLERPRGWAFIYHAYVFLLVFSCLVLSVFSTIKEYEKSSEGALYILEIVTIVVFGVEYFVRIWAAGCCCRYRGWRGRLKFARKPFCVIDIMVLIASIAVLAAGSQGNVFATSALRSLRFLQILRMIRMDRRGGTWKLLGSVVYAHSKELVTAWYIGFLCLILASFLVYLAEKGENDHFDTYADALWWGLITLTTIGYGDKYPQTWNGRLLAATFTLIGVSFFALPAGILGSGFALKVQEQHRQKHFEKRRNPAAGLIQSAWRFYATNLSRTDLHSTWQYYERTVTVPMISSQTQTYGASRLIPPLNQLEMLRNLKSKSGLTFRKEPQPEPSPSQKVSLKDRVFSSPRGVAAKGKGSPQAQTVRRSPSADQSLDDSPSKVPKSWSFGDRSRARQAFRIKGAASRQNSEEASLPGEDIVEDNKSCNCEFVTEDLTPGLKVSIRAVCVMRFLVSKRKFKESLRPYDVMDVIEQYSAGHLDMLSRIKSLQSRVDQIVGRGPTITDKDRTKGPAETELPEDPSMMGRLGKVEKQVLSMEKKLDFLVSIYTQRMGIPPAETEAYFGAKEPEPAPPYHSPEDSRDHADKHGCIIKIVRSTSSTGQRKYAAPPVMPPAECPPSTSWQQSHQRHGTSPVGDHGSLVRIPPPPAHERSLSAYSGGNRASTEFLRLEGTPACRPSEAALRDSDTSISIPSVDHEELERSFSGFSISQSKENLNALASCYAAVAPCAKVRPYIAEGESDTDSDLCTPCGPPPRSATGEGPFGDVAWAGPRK
KCNQ2 block: blocks the rat KCNQ2 potassium channel; O88943; CHO-K1 KCNQ2, FluxOR thallium flux, 20 min; active compounds read low; B-score at 10 µM; 310,000 tested, 1.1% active;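 active means fluorescence ratio B-score at most minus 3 library SDs, with starting brightness B-score within 2 library SDs, cut at about -5.5 in these data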
The depositor's hits bear a star; i = inactive; · = no result shown. Sampled rows, rich in hits. Any-hit rate of the full collection: about 1.6%.

SMILES	KCNQ2 enhance	KCNQ2 block
CCc1cc2c3c([nH]c2cc1S(=O)(=O)N1CCC2(CC1)OCCO2)CCCC3=O	1.58	i
Cc1ccccc1Nc1nc(N)nc(COC(=O)C2CCCCC2)n1	7.68*	i
CC(OC(=O)c1ccc2c(=O)n3c(nc2c1)CCC3)C(=O)NC1CCCCC1C (stereo not given)	·	i
Cc1c(CCOC(=O)C23CC4CC(CC(C)(C4)C2)C3)sc[n+]1CC(=O)c1ccccc1	-6.51	-6.51*
O=C(c1oc2ccccc2c1CSCc1ccccc1)N1CCN(c2ncccn2)CC1	-6.2	-6.2*
Cc1ccccc1Nc1nnc(SCC(=O)NC2CCCc3ccccc32)s1 (stereo not given)	·	i
Cc1ccc(-n2nnnc2SCC(=O)NC2CCCc3ccccc32)c(C)c1 (stereo not given)	-6.48	-6.48*
O=C(/C=C/c1c(F)cccc1Cl)N1CCOCC1	·	i
O=C(NCCc1ccc(Cl)cc1)c1cc(-c2ccccn2)nc2ccccc12	-6.53	-6.53*
CNC(=S)N(CCc1c(C)[nH]c2ccccc12)Cc1cccnc1	1.27	i
CCCCc1ncc(CN2CCC(CC3CCCCO3)(C(=O)OCC)CC2)[nH]1 (stereo not given)	0.83	i
C/C(=N\Nc1ccc(C(=O)O)cc1)c1ccc2c(c1)Nc1ccccc1S2	5.35*	i
COC(=O)CSc1nnc(-c2ccc(NS(=O)(=O)c3ccccc3)cc2)o1	-6.18	-6.18*
COc1ccc(C2(c3ccc(OC)cc3)NC(=O)N(CC(=O)N(C)C)C2=O)cc1	·	i
C/C(=N/Nc1ccccc1[N+](=O)[O-])c1ccc(C)c([N+](=O)[O-])c1	0.55	i
CN1CCN(C(=O)c2ccc(CNS(=O)(=O)c3cccc(Cl)c3)cc2)CC1	·	i
Cc1cc(C)cc(N(CC(=O)NCC2CCCO2)C(=O)CCC(=O)Nc2nccs2)c1 (stereo not given)	·	i
CC(C)[C@H](N)C(=O)N1CCC(C(=O)N[C@@H](Cc2ccccc2)C(=O)NCc2ccc(F)cc2)CC1	·	i
N/C(=N\OC(=O)Nc1ccccc1)c1ncc(C(F)(F)F)cc1Cl	·	i
COc1ccccc1N1CCN(S(=O)(=O)c2cc(-c3cc(C)no3)ccc2C(C)C)CC1	-6	-6*
COc1ccc(-c2noc(CSc3nc4ccccc4c(=O)n3-c3ccc(C)cc3)n2)cc1	-5.74	-5.74*
CCCCCc1cc(O)c2c(C)cc(=O)oc2c1	0.22	i
Cc1ccccc1CNC(=O)C1CCC(=O)N(Cc2cccc(F)c2)C1 (stereo not given)	-6.32	-6.32*
c1ccc(CO/N=C(\c2ccc(C3CC3)nc2)C2CC2)cc1	-6.99	-6.99*
COc1cc(NC(=O)c2cccs2)cc(OC)c1	6.61*	i
SMILES	KCNQ2 enhance	KCNQ2 block
COc1ccc(C(=O)NN/C(C)=C/C(=O)C(F)(F)C(F)(F)C(F)(F)F)cc1	10*	i
CCC(C(=O)OCC(=O)NC(=O)c1ccccc1)c1ccccc1 (stereo not given)	·	i
CCOC(=O)C1CCCN(C(=O)CCNS(=O)(=O)c2cc(Br)cnc2N)C1 (stereo not given)	2.17	i
CN(C)c1cccc(C(=O)OC(C(=O)Nc2ccc(Cl)cc2C(F)(F)F)c2ccccc2)c1 (stereo not given)	-8	-8*
O=C(O)C1(P(=O)(c2ccc(Cl)cc2)c2ccc(Cl)cc2)CC1	0.44	i
O=C1CCc2cc(S(=O)(=O)Nc3ccc(F)cc3)cc3c2N1CC3	0.79	i
Cc1ccc(C(=O)NC(=O)OCCn2c(C)cnc2[N+](=O)[O-])cc1	·	i
C=CCNc1nc(Nc2ccc(-c3nc4ccccc4o3)cc2)nc(N2CCOCC2)n1	1.05	i
O=C(NC1CCCCCCC1)c1cc(-c2ccccn2)nc2ccccc12	·	i
O=C(NCCO)/C(=C/c1ccc2c(c1)OCO2)NC(=O)c1ccc(Br)cc1	·	i
CCOC(=O)C1=C(c2ccccc2)N(C)C(=O)NC1c1ccc(OC(F)F)c(OC)c1 (stereo not given)	-5.56	-5.56*
O=C(O)c1oc2ccccc2c1CSc1ccc(Cl)cc1	2.86	i
Cc1ccccc1C(=O)c1cccn1CC(=O)NCc1ccccc1	·	i
O=C(CSc1ncnc2scc(-c3ccccc3)c12)N1CCN(c2ccccc2F)CC1	-6.19	-6.19*
CC(C)n1c(N2CCN(S(=O)(=O)c3cccc([N+](=O)[O-])c3)CC2)nc2ccccc21	0.59	i
C=CCN1C(=S)CC(c2ccccc2)=Nc2ccccc21	-6.73	-6.73*
O=S(=O)(c1cc(F)ccc1F)N1CCC2(CC1)OCCO2	·	i
COCc1cc(C)n(CC(=O)Nc2cc(C)cc(C)c2)c(=O)c1C#N	·	i
CCOC(=O)c1cccnc1SCC(=O)N(CC)c1cccc(C)c1	·	i
COc1ccc2[nH]c3c(c2c1)CCN1C(=O)N([C@@H](C)C(=O)NCCc2ccc(F)cc2)C(=O)[C@]31C	-7.04	-7.04*
O=C(NNC1=C(C(=O)C(F)(F)F)CCC1)c1ccccc1O	10.9*	i
CC(C)=CCc1c(O)cc2c(c1O)C(=O)CC(c1ccccc1)O2 (stereo not given)	1.04	i
O=C(N/N=C/C1CC2C=CC1C2)c1ccccc1O (stereo not given)	0.75	i
CC(=O)N1CCn2c3c(c4cc(C)ccc42)CCCC31 (stereo not given)	0.68	i
CCOc1ccc(N(CC(=O)NC(C(C)C)C(C)C)S(=O)(=O)c2ccc(OC)c(OC)c2)cc1	·	i
SMILES	KCNQ2 enhance	KCNQ2 block
Cc1c(C)n(Cc2ccccc2)c2ccc(C(=O)NCCN3CCOCC3)cc12	0.84	i
CCc1nnc(NC(=O)c2cc(C)nc3ccccc23)s1	-6.33	-6.33*
Cc1ccc2nc(-c3ccccn3)cc(C(=O)N3CCN(c4ncccn4)CC3)c2c1	0.46	i
CC(=O)N(Cc1ccco1)c1nc(C(=O)Nc2ccc(Cl)cc2)c(C)s1	·	i
COC(=O)CSc1nc2c(cnn2-c2ccc(F)cc2)c(=O)[nH]1	0.46	i
Cc1cccc(-c2cc(C(=O)Nc3ccc4c(c3)OCCO4)c3ccccc3n2)c1	·	i
CCN(CC1COc2ccccc2O1)C(=O)c1ccc(Cl)c(S(=O)(=O)N2CC(C)OC(C)C2)c1 (stereo not given)	·	i
C/C(Cc1ccccc1)=N\NC(=O)c1ccc(F)cc1	2.84	i
NNC(=S)NC1CCCCCCCCCCC1	-6.88	-6.88*
O=C(NC(=S)Nc1ccc(CN2CCCCC2)cc1)c1cccc(OCc2ccccc2)c1	-6.05	-6.05*
COc1ccc(-c2cc3nc4c(c(N5CCC6(CC5)OCCO6)n3n2)CCC4)cc1	·	i
COc1ccc(C(CNC(=O)c2oc3ccc(F)cc3c2C)N2CCCCC2)cc1 (stereo not given)	-6.29	-6.29*
O=C(Nc1cc(Br)c(O)c(Br)c1)c1cccc(NC(=O)c2ccco2)c1	2.77	i
Cc1ccc(O)c(C(CC(=O)NCc2ccco2)c2ccccc2)c1 (stereo not given)	15.9*	i
COc1ccccc1C1NC=C([N+](=O)[O-])C=C1[N+](=O)[O-] (stereo not given)	·	i
CSc1cccc(NC(=O)N2CCN(C)CC2)c1	0.01	i
CC(=O)Nc1ccc(N2CC(C)(C)C2=O)cc1	0.52	i
